# Sampled rows, rich in hits. Any-hit rate of the full collection: about 3.8%.
# KLK7 zymogen act: activators of human kallikrein-7 zymogen | purified proKLK7, EDANS-DABCYL substrate fluorescence; 100% is mature enzyme control, 0% vehicle | activation, % at 7 µM | actives 0.9% (n = 370,000) | AID 652039;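 active means activation above the mean of all tested compounds plus 3 SD, computed per campaign excluding outliers beyond control limits, cut at about 13% in these data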
# Target sequence (P49862 whole entry, looked up): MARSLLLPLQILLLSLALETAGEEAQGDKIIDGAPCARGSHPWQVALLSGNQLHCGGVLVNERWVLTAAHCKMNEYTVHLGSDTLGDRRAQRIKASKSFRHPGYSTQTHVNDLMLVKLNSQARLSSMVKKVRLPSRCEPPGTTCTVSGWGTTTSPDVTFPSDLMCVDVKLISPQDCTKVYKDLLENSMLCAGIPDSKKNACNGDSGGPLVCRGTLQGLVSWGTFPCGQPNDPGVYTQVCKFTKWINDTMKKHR
# rRNA inh HTS: inhibitors of bacterial rRNA selective over humanized ribosomes; E. coli WT GFP vs humanized-ribosome RFP mutants, fluorescence, 24 h; stronger effect = lower value; DMSO median 0, no signal -100; GFP signal change (wild-type ribosome), % (no concentration beside the values); actives 1.6% (n = 350,000); AID 720706;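 active means significant combined selectivity score with lowered wild-type GFP, culture density cut under 30%, mutant RFP and density less affected; inactive means any of these conditions unmet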
# ADAM17 inh: inhibits human ADAM17 | P78536 | recombinant ADAM17, EDANS/DABCYL FRET peptide cleavage | inhibition, % at 6.95 µM | actives 0.83% (n = 370,000);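 active means inhibition above the mean of compounds lying between control limits plus 3 SD, set per campaign, cut at about 8.5% in these data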;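 further: 0% = DMSO-only wells as the low control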
# ADAM10 inh: ADAM10 inhibition, QFRET primary screen; recombinant ADAM10, EDANS/DABCYL FRET peptide cleavage, 3 h; inhibition, % at 7 µM; actives 0.62% (n = 370,000); AID 720582;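 active means inhibition above a per-campaign cutoff equal to the mean of compounds falling between control-based bounds plus 3 SD, cut at about 20% in these data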;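 further: 0% = DMSO wells while the 100% control is not disclosed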
# FGF22 binding: shifts melting point of recombinant human FGF22; Q9HCT0; recombinant FGF22 thermal shift, SYPRO orange fluorescence; percent of sucrose octasulfate shift, DMSO zero; activity (Tm shift, normalised), % at 9.99 µM; actives 1.5% (n = 340,000);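 active means mean Tm shift, scaled 0 neutral to 100 positive control, at about 1.3% or above, every replicate too, limit read from the data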
# Target sequence (Q9HCT0 whole entry, looked up): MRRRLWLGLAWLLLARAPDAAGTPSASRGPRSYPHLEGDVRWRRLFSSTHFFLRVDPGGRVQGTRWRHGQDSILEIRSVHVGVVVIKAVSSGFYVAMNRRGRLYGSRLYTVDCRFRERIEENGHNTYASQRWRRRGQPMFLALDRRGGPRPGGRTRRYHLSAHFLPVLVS
# The depositor's hits bear a star; . = no result shown.
SMILES,KLK7 zymogen act,rRNA inh HTS,ADAM17 inh,ADAM10 inh,FGF22 binding
NNc1nc2c(F)cc(F)cc2s1,0,-25*,-1,-8,0
Cc1cc([N+](=O)[O-])nn1CCC(=O)Nc1nccs1,0,8,6,8,43*
O=C1NCCNC(=O)c2ccccc2OCCOc2ccccc21,0,8,-2,15,1
CCOC(=O)c1cc(OC(=O)c2ccccc2)n(-c2ccccc2)n1,0,.,-2,-5,.
COCC#Cc1ccc([C@H]2[C@H]3CN(C(=O)Nc4cc(F)ccc4F)CC(=O)N3[C@H]2CO)cc1,.,2,.,.,.
Cc1csc(Nc2ccccc2)[n+]1-c1ccccc1,0,-13,-1,-3,43*
Cc1cc(=O)[nH]c(SCc2cccc3cccnc23)n1,0,2,-3,1,0
CC=Cc1ccc2n(c1=O)C[C@@H]1[C@@H](CO)[C@H](C(=O)N3CCCCC3)N(C(=O)CC)[C@H]21 (mixture of isomers),.,-2,.,.,0
Cc1ccc(/C=N/NC(=O)c2nnn(-c3nonc3N)c2CSc2ccccc2)o1,0,-10,1,-2,43*
Cc1noc(C)c1S(=O)(=O)Nc1ccc2c(c1)CC(=O)N([C@H](C)CO)C[C@@H](C)[C@H](CN(C)Cc1ccc(Cl)c(Cl)c1)O2,.,0,.,.,0
CCN(CC(=O)Nc1ccccc1-c1ccccc1)Cc1nc2ccccc2c(=O)[nH]1,0,-25*,-1,4,42
C=CCNc1nc(Cl)nc(Nc2ccc([N+](=O)[O-])cc2)n1,0,8,1,-2,44*
CC(C)CC1C(=O)N(Cc2cn(CCC3OCCO3)nn2)CCS(=O)(=O)N1Cc1ccc(-c2ccccc2)cc1 (centres undefined),0,-6,5,17,0
CCCNC(=O)Nc1ccc2c(c1)OC[C@@H](C)N(C(=O)C1CC1)C[C@H](C)[C@@H](OC)CN(C)C2=O,.,-2,.,.,-1
CCCN(Cc1ccccc1)C(=S)NC(=O)c1ccccc1[N+](=O)[O-],0,-51*,-2,2,0
Cc1noc(C)c1C(=O)OCC(=O)Nc1cccc(S(N)(=O)=O)c1,0,.,0,0,43*
O=c1c2ccccc2nc(COc2ccccc2)n1/N=C/c1ccc(O)cc1O,-3,-31*,-4,-15,0
CCCCc1ccc(NC(=S)N2CCN(c3ccccn3)CC2)cc1,0,-8,-1,0,0
CCn1c(Cc2cccs2)nnc1SCC(=O)NC(C)(C)C,1,10,1,3,43*
O=C1C(=Cc2cn(-c3ccccc3)nc2-c2ccc(OCc3ccccc3)cc2)SC(=S)N1CCS(=O)(=O)O,0,19,5,29*,0
O=C1CSCN1c1ccccc1,.,.,.,.,0
NNC(=O)C1CCCN1S(=O)(=O)c1ccc(Cl)cc1 (centres undefined),-1,11,-2,-4,43*
CC(C)CC#Cc1cnc2c(c1)C(=O)N([C@H](C)CO)C[C@H](C)[C@H](CN(C)Cc1ccccc1)O2,.,6,.,.,.
COc1ccc(CNC(=O)c2ccc(S(=O)(=O)N3CCOCC3)cc2)cc1,0,4,-2,3,78*
Cc1ccc(S(=O)(=O)NN2C(=O)c3ccccc3NC2c2cccc(O)c2)cc1 (centres undefined),5,7,-27,-72,0
SMILES,KLK7 zymogen act,rRNA inh HTS,ADAM17 inh,ADAM10 inh,FGF22 binding
C[C@H](CO)N1C[C@H](C)[C@@H](CN(C)C(=O)Nc2ccc3c(c2)OCO3)Oc2c(NC(=O)NC3CCCCC3)cccc2C1=O,.,1,.,.,.
CO[C@@H]1CN(C)C(=O)c2ccc(NS(C)(=O)=O)cc2OC[C@@H](C)N(C(=O)c2ccc3c(c2)OCO3)C[C@@H]1C,.,0,.,.,.
CCOC(=O)N/N=C/c1ccccc1OCc1ccc(Cl)cc1,0,-25*,6,13,0
COc1ccc2c3c(n(C)c2c1)[C@@H](CO)N(CC1CC1)CC31CN(C(=O)Nc2ccccc2)C1,.,-3,.,.,0
COc1ccc(C(=O)COC(=O)C2CCCN2C(=O)C23CC4CC(CC(C4)C2)C3)cc1 (centres undefined),0,4,-2,8,43*
COCC(=O)N1CC2(C1)CN(Cc1cc(F)ccc1F)[C@H](CO)c1c2c2ccc(OC)cc2n1C,.,-3,.,.,0
CC(C)NC(=O)N(C)C[C@H]1Oc2c(cccc2[N+](=O)[O-])C(=O)N(C)C[C@@H]1C,.,-1,.,.,.
COc1ccc(S(=O)(=O)Nc2cccc3c2O[C@@H](CN(C)C(=O)Nc2ccc4c(c2)OCO4)[C@@H](C)CN([C@@H](C)CO)C3=O)cc1,.,2,.,.,0
S=c1nc(-c2ccccc2Cl)n(Cc2cccnc2)c2c1CCCC2,-1,-26*,-3,5,0
Cc1ccsc1-c1nc(CN2CCN(C)C(=O)[C@@H]2C)c(C)o1,0,6,0,-6,0
C[C@@H]1CCC(=O)N(C[C@@H](C)CSc2ccc(Br)cc2)CC1,0,-50,6,9,43*
C=CCN(CC=C)C(=S)NC(=O)Cc1cccc2ccccc12,0,-61,0,4,43*
CCCNC(=O)Nc1ccc2c(c1)OC[C@@H](C)N(C(C)=O)C[C@@H](C)[C@H](OC)CN(C)C2=O,.,1,.,.,.
CC(C)c1ccc2occ(-c3nn[nH]n3)c(=O)c2c1,0,4,-3,3,44*
Cc1ccc(S(=O)(=O)N(CC(=O)NCc2ccco2)C2CCCCC2)cc1,1,-28*,1,-8,0
O=C(c1ccccc1)N1CC[C@@H]2[C@@H](CO)Nc3ccc(C#Cc4cccnc4)cc3[C@@H]21,.,-5,.,.,0
CC(=O)Nc1ccc2c(c1)C(=O)N(C)C[C@@H](C)[C@@H](CN(C)S(C)(=O)=O)O2,.,1,.,.,.
Cc1ccc(CNC(=O)CCCCCNc2nc(=S)[nH]c3ccccc23)cc1,0,14,-1,2,0
CN(C)S(=O)(=O)c1ccc(NC(=O)CN2CCC(Cc3ccccc3)CC2)cc1,0,-6,6,11,44*
O=C(O)CSc1cccc[n+]1[O-],1,.,-5,-6,.
COCC#Cc1ccc2c(c1)O[C@@H](CN(C)S(=O)(=O)c1ccc(C)cc1)[C@H](C)CN([C@H](C)CO)S2(=O)=O,.,-2,.,.,-1
CC(O)CNCc1ccc(Cl)cc1Cl (centres undefined),0,17,-2,2,45*
Cc1cccc(NC(=S)NNC(=O)c2ccc(O)cc2O)c1C,0,5,-3,-16,2.3*
Cc1cccc(OCc2nnc(SCC(=O)Nc3nccs3)o2)c1,0,-41*,-1,-1,0
Cc1ccc(S(=O)(=O)NN2C(=O)/C(=C/c3cccs3)SC2=S)cc1,0,-34*,-1,3,0
Cc1ccc(OCC(=O)Nc2nnc(C3CCCO3)s2)c(Br)c1 (centres undefined),0,5,1,-4,44*

# Screens as filed in PubChem.
